Test results as given in the supplement of paper PMC10849652.
The full data set covers some 7,900 targets. This sample favours those with a hit. About 0.6% of all pairs of compound and target were hits.

Compound: c1cn2cc(-c3ccc4cn[nH]c4c3)nc(Nc3ccc(N4CCOCC4)cc3)c2n1 [entospletinib]
Assay: log2 fold change, soluble protein after heating vs DMSO (PISA); higher = thermal stabilisation; K562 cells, 10 uM, 30 min; active = over 0.2 and 3.5 SD of the protein, either way, in both replicates (recomputed)
Outline: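 Quantification of soluble protein used TMTpro 16plex LC-MS/MS, with channel sums equalised. Samples were the supernatant after 21,000xg for 90 min of pooled aliquots from K562 cells (2×10^6 cells/mL) treated with 10 μM compound for 30 min, heated for 3 min over 48°C-58°C, and extracted in PBS with 0.5% NP-40 at 4°C. Values, from duplicates, describe thermal stability against control samples on a log2 fold-change scale.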

UniProt Q15642, sequence (Q15642 whole entry, looked up): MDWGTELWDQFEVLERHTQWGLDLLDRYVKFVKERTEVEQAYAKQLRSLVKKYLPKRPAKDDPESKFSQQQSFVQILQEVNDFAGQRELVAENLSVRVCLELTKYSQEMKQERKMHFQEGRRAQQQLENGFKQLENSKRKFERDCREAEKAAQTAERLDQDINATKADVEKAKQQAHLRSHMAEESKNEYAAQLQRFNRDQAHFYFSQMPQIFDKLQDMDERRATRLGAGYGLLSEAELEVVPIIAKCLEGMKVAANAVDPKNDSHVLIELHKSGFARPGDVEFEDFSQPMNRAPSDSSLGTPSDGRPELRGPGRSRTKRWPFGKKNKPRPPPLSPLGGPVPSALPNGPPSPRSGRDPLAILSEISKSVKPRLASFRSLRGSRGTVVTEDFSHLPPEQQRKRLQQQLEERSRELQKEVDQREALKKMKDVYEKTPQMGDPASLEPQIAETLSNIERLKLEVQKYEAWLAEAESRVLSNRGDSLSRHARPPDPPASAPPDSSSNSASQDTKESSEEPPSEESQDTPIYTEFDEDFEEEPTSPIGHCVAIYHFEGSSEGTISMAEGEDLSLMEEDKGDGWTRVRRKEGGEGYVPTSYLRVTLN
UniProt Q9Y5Z9, sequence (Q9Y5Z9 whole entry, looked up): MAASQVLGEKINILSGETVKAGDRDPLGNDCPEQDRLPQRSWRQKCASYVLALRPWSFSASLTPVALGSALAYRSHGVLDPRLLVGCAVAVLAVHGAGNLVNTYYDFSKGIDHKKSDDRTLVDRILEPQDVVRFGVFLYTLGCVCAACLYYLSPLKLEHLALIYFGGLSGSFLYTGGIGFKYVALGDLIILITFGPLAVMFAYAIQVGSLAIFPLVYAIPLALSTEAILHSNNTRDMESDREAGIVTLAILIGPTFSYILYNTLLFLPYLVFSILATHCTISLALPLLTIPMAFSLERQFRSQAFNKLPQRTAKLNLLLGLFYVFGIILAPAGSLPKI
UniProt A0PJW6, sequence (A0PJW6 whole entry, looked up): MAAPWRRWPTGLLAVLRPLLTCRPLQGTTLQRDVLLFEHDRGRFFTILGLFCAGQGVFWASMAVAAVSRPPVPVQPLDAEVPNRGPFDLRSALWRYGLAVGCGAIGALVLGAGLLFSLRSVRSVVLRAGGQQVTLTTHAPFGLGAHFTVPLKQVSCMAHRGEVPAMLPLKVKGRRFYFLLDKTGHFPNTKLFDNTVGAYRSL
UniProt Q6PID6, sequence (Q6PID6 whole entry, looked up): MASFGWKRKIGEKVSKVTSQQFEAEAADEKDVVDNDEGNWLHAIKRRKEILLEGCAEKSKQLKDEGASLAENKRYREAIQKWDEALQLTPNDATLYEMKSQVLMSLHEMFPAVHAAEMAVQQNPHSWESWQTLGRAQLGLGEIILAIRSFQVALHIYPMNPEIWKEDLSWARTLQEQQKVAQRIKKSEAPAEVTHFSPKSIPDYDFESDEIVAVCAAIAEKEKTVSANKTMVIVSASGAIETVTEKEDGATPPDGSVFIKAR
UniProt P36406, sequence (P36406 whole entry, looked up): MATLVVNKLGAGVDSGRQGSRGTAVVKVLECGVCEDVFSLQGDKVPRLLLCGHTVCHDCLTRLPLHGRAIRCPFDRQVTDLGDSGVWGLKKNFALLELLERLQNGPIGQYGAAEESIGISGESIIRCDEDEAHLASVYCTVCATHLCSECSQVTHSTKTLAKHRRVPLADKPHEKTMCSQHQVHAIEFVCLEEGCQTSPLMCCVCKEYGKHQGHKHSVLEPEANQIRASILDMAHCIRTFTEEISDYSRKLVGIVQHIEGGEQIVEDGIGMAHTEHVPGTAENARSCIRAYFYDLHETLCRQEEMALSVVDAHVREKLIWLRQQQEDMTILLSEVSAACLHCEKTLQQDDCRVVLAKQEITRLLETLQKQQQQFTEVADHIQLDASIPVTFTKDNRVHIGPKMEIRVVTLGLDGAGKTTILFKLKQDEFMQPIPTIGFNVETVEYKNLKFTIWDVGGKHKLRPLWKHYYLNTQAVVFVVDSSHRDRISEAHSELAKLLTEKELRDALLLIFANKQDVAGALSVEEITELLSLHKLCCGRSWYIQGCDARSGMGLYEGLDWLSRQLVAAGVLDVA
UniProt P61960, sequence (P61960 whole entry, looked up): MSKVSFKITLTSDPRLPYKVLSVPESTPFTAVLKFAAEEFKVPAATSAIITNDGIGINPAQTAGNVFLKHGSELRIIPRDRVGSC
UniProt Q9NX61, sequence (Q9NX61 whole entry, looked up): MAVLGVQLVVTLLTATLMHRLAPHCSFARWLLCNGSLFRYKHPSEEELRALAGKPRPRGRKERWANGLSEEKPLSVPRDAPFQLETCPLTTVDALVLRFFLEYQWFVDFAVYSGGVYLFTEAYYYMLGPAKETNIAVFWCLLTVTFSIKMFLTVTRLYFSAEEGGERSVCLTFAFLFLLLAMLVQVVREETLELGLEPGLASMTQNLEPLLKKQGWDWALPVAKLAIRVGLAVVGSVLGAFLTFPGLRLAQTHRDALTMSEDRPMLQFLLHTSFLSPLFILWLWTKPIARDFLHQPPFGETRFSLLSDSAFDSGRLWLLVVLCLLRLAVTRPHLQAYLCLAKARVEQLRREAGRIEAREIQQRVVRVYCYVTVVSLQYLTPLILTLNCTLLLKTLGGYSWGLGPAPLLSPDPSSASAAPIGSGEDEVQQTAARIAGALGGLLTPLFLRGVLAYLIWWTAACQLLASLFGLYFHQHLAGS
UniProt Q5U3C3, sequence (Q5U3C3 whole entry, looked up): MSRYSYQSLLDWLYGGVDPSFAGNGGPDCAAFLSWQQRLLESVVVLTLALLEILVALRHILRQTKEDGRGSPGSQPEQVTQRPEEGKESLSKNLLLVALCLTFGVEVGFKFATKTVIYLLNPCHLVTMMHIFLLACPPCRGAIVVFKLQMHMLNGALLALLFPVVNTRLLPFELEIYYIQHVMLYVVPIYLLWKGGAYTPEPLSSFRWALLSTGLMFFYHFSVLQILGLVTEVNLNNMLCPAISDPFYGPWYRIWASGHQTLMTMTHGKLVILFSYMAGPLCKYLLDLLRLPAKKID
UniProt Q8N3P4, sequence (Q8N3P4 whole entry, looked up): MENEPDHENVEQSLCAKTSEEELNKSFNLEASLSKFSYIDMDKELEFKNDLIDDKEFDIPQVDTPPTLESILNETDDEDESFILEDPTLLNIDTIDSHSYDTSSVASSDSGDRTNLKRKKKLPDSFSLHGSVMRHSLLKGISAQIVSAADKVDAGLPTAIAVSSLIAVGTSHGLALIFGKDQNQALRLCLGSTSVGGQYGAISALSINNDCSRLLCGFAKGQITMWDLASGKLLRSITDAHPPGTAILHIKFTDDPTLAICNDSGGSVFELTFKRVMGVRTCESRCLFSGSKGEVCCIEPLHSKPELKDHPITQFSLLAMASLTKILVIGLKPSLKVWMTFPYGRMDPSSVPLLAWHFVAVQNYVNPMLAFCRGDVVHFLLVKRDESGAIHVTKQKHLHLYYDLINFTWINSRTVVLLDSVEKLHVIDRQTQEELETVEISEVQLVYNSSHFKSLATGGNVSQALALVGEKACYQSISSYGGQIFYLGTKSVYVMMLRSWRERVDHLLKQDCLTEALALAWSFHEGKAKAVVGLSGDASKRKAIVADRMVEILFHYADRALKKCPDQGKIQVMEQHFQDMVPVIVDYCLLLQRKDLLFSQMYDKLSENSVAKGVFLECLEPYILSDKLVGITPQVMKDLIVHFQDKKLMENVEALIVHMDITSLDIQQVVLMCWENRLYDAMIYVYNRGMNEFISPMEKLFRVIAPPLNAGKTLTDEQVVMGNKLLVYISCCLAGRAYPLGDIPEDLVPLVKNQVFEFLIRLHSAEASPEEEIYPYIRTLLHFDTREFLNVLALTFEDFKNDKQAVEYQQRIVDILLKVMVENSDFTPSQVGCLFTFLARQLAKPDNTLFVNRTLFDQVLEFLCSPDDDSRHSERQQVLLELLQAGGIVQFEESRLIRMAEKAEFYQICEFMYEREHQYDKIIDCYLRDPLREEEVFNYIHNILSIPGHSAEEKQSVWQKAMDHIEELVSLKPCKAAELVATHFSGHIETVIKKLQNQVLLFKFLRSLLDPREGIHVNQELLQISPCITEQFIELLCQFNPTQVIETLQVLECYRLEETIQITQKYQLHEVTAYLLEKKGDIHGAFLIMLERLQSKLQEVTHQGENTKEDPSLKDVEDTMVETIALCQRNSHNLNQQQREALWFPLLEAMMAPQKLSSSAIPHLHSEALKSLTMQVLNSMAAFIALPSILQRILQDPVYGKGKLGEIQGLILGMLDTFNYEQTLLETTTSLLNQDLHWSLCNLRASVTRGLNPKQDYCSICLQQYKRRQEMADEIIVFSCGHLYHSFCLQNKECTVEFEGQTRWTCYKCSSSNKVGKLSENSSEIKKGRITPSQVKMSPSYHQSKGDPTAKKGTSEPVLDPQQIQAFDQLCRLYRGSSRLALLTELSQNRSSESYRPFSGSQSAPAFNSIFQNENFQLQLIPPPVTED
UniProt Q9BZI7, sequence (Q9BZI7 whole entry, looked up): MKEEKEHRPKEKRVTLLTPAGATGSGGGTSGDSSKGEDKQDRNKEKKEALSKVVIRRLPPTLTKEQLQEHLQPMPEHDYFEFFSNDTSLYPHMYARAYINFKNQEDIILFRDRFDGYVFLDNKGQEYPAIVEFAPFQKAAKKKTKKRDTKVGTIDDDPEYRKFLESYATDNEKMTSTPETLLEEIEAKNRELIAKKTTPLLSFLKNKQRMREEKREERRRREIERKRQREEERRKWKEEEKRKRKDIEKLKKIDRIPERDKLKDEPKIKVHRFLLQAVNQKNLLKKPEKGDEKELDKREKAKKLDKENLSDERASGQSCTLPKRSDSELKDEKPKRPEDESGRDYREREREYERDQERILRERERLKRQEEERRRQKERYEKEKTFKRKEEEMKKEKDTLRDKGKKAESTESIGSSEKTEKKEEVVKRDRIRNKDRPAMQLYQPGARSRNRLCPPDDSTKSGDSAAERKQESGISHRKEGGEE
UniProt Q9BQB6, sequence (Q9BQB6 whole entry, looked up): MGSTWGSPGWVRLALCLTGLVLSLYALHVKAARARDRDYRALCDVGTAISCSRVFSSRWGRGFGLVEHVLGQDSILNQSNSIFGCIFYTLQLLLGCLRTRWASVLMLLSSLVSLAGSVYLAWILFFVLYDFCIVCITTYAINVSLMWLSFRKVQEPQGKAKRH

log2 fold change, inactive:
TTC33 (UniProt Q6PID6) 0.094
VPS33B (UniProt Q9H267) 0.008
TSFM (UniProt P43897) -0.191
WDR7 (UniProt Q9Y4E6) 0.126
WDHD1 (UniProt O75717) -0.019
TMEM184C (UniProt Q9NVA4) 0.041
XPO1 (UniProt O14980) -0.016
TMEM164 (UniProt Q5U3C3) 0.007
VRK2 (UniProt Q86Y07) -0.078
XPOT (UniProt O43592) 0.032
UTP14A (UniProt Q9BVJ6) 0.042
TSC2 (UniProt P49815) -0.17
USP48 (UniProt Q86UV5) -0.055
TMEM161A (UniProt Q9NX61) -0.026
UPF3B (UniProt Q9BZI7) 0.098
TXNL4B (UniProt Q9NX01) 0.002
TMEM223 (UniProt A0PJW6) 0.047
VTI1B (UniProt Q9UEU0) 0.082
WASHC2A (UniProt Q641Q2) 0.03
VPS8 (UniProt Q8N3P4) 0.034
WNK1 isoform 7 (UniProt Q9H4A3) -0.005
WASH2P (UniProt Q6VEQ5) 0.015
VKORC1 (UniProt Q9BQB6) 0.006
TMEM87B (UniProt Q96K49) 0.063
UFM1 (UniProt P61960) -0.079
UHRF1BP1L (UniProt A0JNW5) 0.012
VPS41 (UniProt P49754) 0.017
TXNRD1 (UniProt Q16881) 0.054
TRIM23 (UniProt P36406) -0.041
XRCC5 (UniProt P13010) -0.039
TMEM179B (UniProt Q7Z7N9) 0.098
TNNC2 (UniProt P02585) -0.038
TRAPPC11 (UniProt Q7Z392) 0.012
UBA52 (UniProt P62987) 0.159
TRIP10 isoform 2 (UniProt Q15642) 0.062
UBE2D1 (UniProt P51668) -0.025
UBIAD1 (UniProt Q9Y5Z9) -0.013
WDR37 isoform 2 (UniProt Q9Y2I8) -0.004
WBP4 (UniProt O75554) 0.036
TRIP10 (UniProt Q15642) 0.061
